GALC G270D act: enhancers of human galactocerebrosidase G270D mutant activity in cells. P54803. 145M-Twi-hGALC-G270D cells, HMU-beta-Gal fluorescence, 48 h. Potency, µM (highest dose often 57.5 µM), actives largely listed as activators. 45,000 compounds, 0.1% hits. AID 1159614; further: potency means the concentration at half of the fitted maximal effect; 0% is about no effect; nearly all actives have a fitted effect of over 65% in size
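qHTS, 1536-well; 145M-Twi-hGALC-G270D cells (WT line also made) in DMEM/F12 + 10% FBS; compound incubation on live cells; HMU-β-gal 0.1 mM final, pH 5.2, NaTC; carbonate stop; fluorescence increase = enhanced residual activity.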
B2AR arrestin ag: ADRB2 beta-arrestin recruitment | HTLA Tango cells, beta-arrestin recruitment, luciferase luminescence, 18 h | Potency, µM (highest dose often 46.1 µM), hits mostly activators | 44,000 tested, under 10 active | AID 1347077;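 further: potency means the concentration at half of the fitted maximal effect; 0% = DMSO and full agonism = EC100 isoproterenol or metaproterenol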
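Tango cells (recombinant beta2-AR, beta-arrestin, tTA-driven luciferase), 1500/well in DMEM 1% FBS, treated 18 h at 37 °C with compounds up to 46 µM; luciferin mix added, luminescence read after 15 min; %activity curves fitted and curve-classed.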
GPR32 ag: GPR32 (DRV1) agonism, beta-arrestin recruitment | O75388 | CHO-K1 GPR32 beta-arrestin PathHunter luminescence, 90 min; zero percent set by DMSO-only wells | activation, % at 76.9 µM | 48,000 compounds, 2.5% hits | AID 1346428;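 active means activation of at least 60% and not above a set upper limit, about 1 call in 100 departs from these limits; inconclusive means activation of 40% to 60%, or above that upper limit; inactive means activation under 40%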; further: 0% is about no effect
Target sequence (O75388 whole entry, looked up): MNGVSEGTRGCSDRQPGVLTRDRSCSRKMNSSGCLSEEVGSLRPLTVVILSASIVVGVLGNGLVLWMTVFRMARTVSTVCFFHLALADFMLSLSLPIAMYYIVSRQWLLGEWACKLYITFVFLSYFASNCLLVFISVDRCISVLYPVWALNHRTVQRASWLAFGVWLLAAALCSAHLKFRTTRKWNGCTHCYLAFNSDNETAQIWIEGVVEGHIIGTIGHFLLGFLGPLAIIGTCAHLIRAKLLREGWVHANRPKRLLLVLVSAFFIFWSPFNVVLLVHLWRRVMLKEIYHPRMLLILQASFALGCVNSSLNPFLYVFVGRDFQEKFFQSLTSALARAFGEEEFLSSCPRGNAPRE
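GPR32 activation in stably transfected CHO-K1 cells, detected as beta-arrestin recruitment by enzyme-fragment complementation. Compound exposure: 90 min, 37 °C.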
GALK inh: GALK (human) enzyme inhibition | P51570 | recombinant GALK, Kinase-Glo ATP luminescence, 1 h | Potency, µM (highest dose often 57.5 µM), for the others: at the top dose activity, negative = inhibition, hits mostly inhibitors | 44,000 tested, under 10 active;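 further: plate controls were full GALK reaction for no effect and reaction lacking GALK for full effect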
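Human GALK (5 nM) was incubated with 35 uM ATP and 100 uM galactose in 20 mM HEPES pH 8.0 with MgCl2, NaCl, DTT and BSA for 1 h at room temperature. Remaining ATP was measured by Kinase-Glo Plus luminescence.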
NTMT1 inh: inhibitors of human N-terminal methyltransferase NTMT1; Q9BV86; NTMT1 MTase-Glo SAH luminescence, purified enzyme; Potency, µM (top dose mostly 114 µM), for inactives: at the top dose activity change, negative = inhibition, actives largely listed as inhibitors; 59,000 compounds, 2.5% hits;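 further: potency means the concentration at half of the fitted maximal effect; plate controls were DMSO vehicle for no effect and no enzyme for full effect; nearly all actives have a fitted effect of over 65% in size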
Target sequence (Q9BV86 whole entry, looked up): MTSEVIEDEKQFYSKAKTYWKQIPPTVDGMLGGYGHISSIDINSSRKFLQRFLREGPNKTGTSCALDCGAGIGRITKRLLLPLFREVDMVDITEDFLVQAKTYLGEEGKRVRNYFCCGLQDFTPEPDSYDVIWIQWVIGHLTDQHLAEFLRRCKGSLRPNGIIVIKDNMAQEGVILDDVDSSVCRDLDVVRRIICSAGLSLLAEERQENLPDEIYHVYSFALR
Active calls of the source: *; i = inactive; u = inconclusive; x = not tested or not shown; ! = not confirmed by another sample; [ ] = dose if it differs, or a comment. An excerpt weighted towards active compounds, which were near 3.6% of everything screened. Unless noted, the call rests on the fitted dose curve; in most records, active means well fitted curve in the direction sought with a large enough effect; inconclusive means small, poorly fitted or top-dose-only effect, or another doubt; inactive means no such curve, though single readings can be large; an effect the other way counts as inactive or inconclusive.

SMILES	GALC G270D act	B2AR arrestin ag	GPR32 ag	GALK inh	NTMT1 inh
NC(N)=NN=C(/C=C/c1ccc([N+](=O)[O-])o1)/C=C/c1ccc([N+](=O)[O-])o1	i	x	-26	x	40µM*
N#Cc1ncc(C(=O)OCC(=O)NC2C3CC4CC(C3)CC2C4)cn1 (stereo not given)	x	x	x	x	8%
CCCCCCCC/C=C\CCCCCCCC(=O)NCc1ccc(O)c(OC)c1	i	x	75*!	x	-1%[57.5 µM]
C=C1c2cccc(O)c2C(O)=C2C(=O)[C@@]3(O)C(O)=C(C(N)=O)C(=O)[C@@H](N(C)C)[C@@H]3[C@@H](O)[C@H]12	x	x	x	x	13µM*
Cc1ccc(NC(=O)c2cnn3c(C)cc(C)nc23)cc1	x	x	x	x	-1%
COc1ccc(Nc2ncnc3c2nc2n3CCCC2)cc1Cl	i	i	8	-9%	u
O=C(Nc1ccc(-c2cn3cccnc3n2)cc1)c1cc(Br)ccc1Cl	i	i	83*	-2%	0%
OCc1cc(C(O)CNCCCCCCOCCCCc2ccccc2)ccc1O (stereo not given)	i	x	108*!	x	u
CN(C)C(=O)Nc1ccc(Cl)c(Cl)c1	i	x	6	x	14%[57.5 µM]
Cc1ccc(C)c(NC(=O)Cn2c(=O)oc3cc(S(=O)(=O)NCc4ccccc4)ccc32)c1	i	i	72*	-13%	11%
COc1ccc(Cl)cc1-c1cc(=O)[nH]c(=S)n1CC(N)=O	x	x	x	x	15%
CCOc1ccc2nc(SCCN3CCOCC3)[nH]c2c1	x	x	x	x	6%[57.5 µM]
O=C1NC(=O)C(=Cc2ccc(-c3ccc(F)cc3O)o2)S1	x	x	x	x	24µM*
NC(=O)C(CCC(F)(F)F)N(Cc1ccc(-c2ncon2)cc1F)S(=O)(=O)c1ccc(Cl)cc1 (stereo not given)	x	x	x	x	0%[57.5 µM]
COc1ccc(CCN2CCC(CNC(=O)c3cnn(-c4ccccc4)c3C3CCN(C(=O)OC(C)(C)C)CC3)CC2)cc1	i	i	-11	3%	u
CC(=O)c1ccc(C(=O)Nc2nnc(-c3ccco3)o2)cc1	x	x	x	x	3%
CCOc1ccccc1CNC(=O)Cn1nc(N2CCN(c3ccccc3)CC2)ccc1=O	i	i	61*	1%	-6%
Cn1c2ccccc2c2c(C(=O)N3CCN(c4cccc(C(F)(F)F)c4)CC3)cn(C3CCCCC3)c(=O)c21	i	i	-30	4%	-2%
Cc1nc(-c2ccc(F)cc2)sc1CCNC(=O)c1ccccc1	i	i	62*	1%	u
CCCCN(C)CC(O)Cn1cc(/C=C/C(=O)c2ccc(Br)cc2)c2ccccc21 (stereo not given)	u	i	74*	6%	-2%
COc1ccc(-c2noc(CSc3nc4ccccc4[nH]3)n2)cc1	i	i	96*	7%	-10%
Oc1ccc2ccccc2c1SSc1c(O)ccc2ccccc12	x	x	50	x	8.9µM*!
Cc1cccc(CNC(=O)c2ccc(-c3nc(CS(=O)(=O)c4ccccc4)c(C)o3)cc2)c1	u	i	80*	-1%	-5%
CC1(C)CC[C@]2(C(=O)O[C@@H]3O[C@H](CO)[C@@H](O)[C@H](O)[C@H]3O)[C@H](O)C[C@]3(C)C(=CCC4[C@@]5(C)CC[C@H](O[C@@H]6OC[C@@H](O)[C@H](O)[C@H]6O)[C@@](C)(C(=O)O)C5CC[C@]43C)[C@@H]2C1 (stereo not given in full)	x	x	x	x	-2%[12.6 µM]
COc1ccc(NCc2cccn2-c2nnc(N3CCOCC3)s2)cc1OC	i	i	16	2%	-24%
SMILES	GALC G270D act	B2AR arrestin ag	GPR32 ag	GALK inh	NTMT1 inh
CCC(=O)N1c2ccccc2CC1C(=O)NCCCN1CCN(c2ccc(OC)cc2)CC1 (stereo not given)	i	i	11	-4%	-4%
Cc1c(Cl)cccc1NC(=O)c1cc2sccc2n1Cc1ccc(F)cc1	i	i	0	1%	89µM*
Nc1cccc(-c2cc3c(Oc4cccc(O)c4)ncnc3[nH]2)c1	x	x	x	x	22µM*!
O=C(Nc1cnccc1Cl)N1CCN(Cc2ccc3c(c2)OC(F)(F)O3)CC1	x	x	x	x	2%
O=C(NC1CCN(Cc2ccccc2)CC1)c1ccc(Cn2c(=O)c3ccccc3n(Cc3ccccc3)c2=O)cc1	i	i	10	0%	79µM*
COC(=O)CCCn1c(-c2ccc(C)cc2)c(C)n2c3c(=O)n(C)c(=O)n(C)c3nc12	i	i	20	-4%	-14%
Cc1cc(C)cc(NC(=O)CN(C)S(=O)(=O)c2ccc3[nH]c4c(c3c2)CCCC4)c1	i	i	15	-4%	u
COc1cc(-c2nc(N[C@H](CO)Cc3ccccc3)ccc2C(=O)NCCOc2ccccc2)cc(OC)c1OC	x	x	x	x	7%[57.5 µM]
O=C(Nc1ccc(Cl)c(Cl)c1)C1CC1	i	x	83*	x	-29%[57.5 µM]
O=C(Nc1cccc(F)c1)c1ccc(-c2ccccc2)s1	i	i	68*	7%	3%
COc1cc(-n2c(=O)c3ccccc3n(Cc3cccc(Cl)c3)c2=O)cc(OC)c1OC	i	i	-2	0%	89µM*
CCCCn1c(NCc2cc(Cl)ccc2O)nc2ccccc21	i	i	102*	-3%	21%
Clc1nc(CN2CCOCC2)nc2sc3c(c12)CCCC3	x	x	x	x	-3%
CCc1ccc(-c2nn(-c3ccc(OC)cc3)c3c2cnc2ccc(OC)cc23)cc1	i	i	-2	7%	-14%
Cc1cnc(-c2ccccc2C(C)C)nc1NCc1ccc(-n2ccnn2)cc1	x	x	x	x	15%
O=C(O)[C@H]1O[C@H](Oc2cc3oc(-c4ccccc4)cc(=O)c3c(O)c2O)[C@H](O)[C@@H](O)[C@H]1O	x	x	x	x	-13%[57.5 µM]
NC(=O)C1CCN(c2ncc(Br)s2)CC1	x	x	x	x	40µM*
O=C(Nc1c(Cl)cccc1Cl)c1cc(-c2cccc(O)c2)on1	x	i	105*	-2%	x
COc1cc2nc(=NC(=O)c3cccnc3)n3c(c2cc1OC)NCC3	x	x	x	x	-1%[57.5 µM]
Cc1cccc(NS(=O)(=O)c2ccc3[nH]c4c(c3c2)CCCCCC4)c1	i	i	6	u	-1%
O=C(Nc1ccc(F)c(C(F)(F)F)c1)Nc1ccc(-c2ccncc2)s1	x	x	x	x	0%[57.5 µM]
COc1cc(OC)c(NC(=O)CC(C)S(=O)(=O)c2ccc3c(c2)NC(=O)CO3)cc1Cl (stereo not given)	i	i	73*	3%	9%
COc1ccccc1N(CC(=O)Nc1cc(C)cc(C)c1)S(C)(=O)=O	i	i	5	2%	-6%
Cc1ccc(CNCc2ccccc2)s1	i	i	-4	-1%	8%

Assay outcomes deposited in PubChem BioAssay by National Center for Advancing Translational Sciences (NCATS).
